This is a sample that favours compounds with a hit; in the whole collection about 8% have one here.
HT1080 IDH1KD tx – toxicity to HT-1080 IDH1 knockdown cells (counter line) | AID 686971 | Potency, µM (highest dose often 46.1 µM), for the others: at the highest dose activity, negative = toxicity, hits mostly cytotoxic | 360,000 compounds, 2% hits | HT-1080 IDH1 knockdown viability, ATP luminescence, 48 h;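 note: 0% = DMSO wells and -100% = cell-free medium wells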
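Cytotoxicity counter-line: IDH1KD HT-1080, 48 h, CellTiter-Glo. Curves classed by r2, magnitude and activity.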
SW480 rerep – DNA re-replication induction in SW480 cells | SW480 DNA re-replication, Hoechst DNA content imaging, 48 h | Potency, µM (series often up to 46.1 µM), for inactives: at the top dose re-replication activation, most hits filed as activators | 340,000 compounds, 1.8% hits; note: % of control where 0% means no effect; nearly all actives have a fitted effect of over 55% in size
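DNA re-replication was detected as more nuclei of elevated Hoechst intensity after 48 hr exposure to compound (23 nL pinned per well of 250 cells).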
KB-V1 MDR tox – kills drug-selected multidrug resistant KB-V1 cells | KB-V1 MDR cells viability, CellTiter-Glo, 72 h | Potency, µM (titrated, usually from 46.1 µM), actives largely listed as cytotoxic | AID 1347076 | 400,000 compounds, 3.4% hits; note: % is set by controls: 0 for no effect and ±100 for the full control effect; nearly all actives have a fitted effect of over 60% in size
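Luminescent ATP read-out (CellTiter-Glo, 10 min) measures survival of drug-selected KB-V1 MDR cells after 72 h, 37 degrees C compound exposure. Medium: phenol-red-free DMEM, 10% FBS. Values from fitted concentration-response curves.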
MCF10A rerep – induces DNA re-replication in MCF 10a normal breast cells | MCF 10A DNA re-replication, Hoechst nuclear intensity, 48 h | Potency, µM (doses to about 46.1 µM), inactives show at the highest dose activity, positive = re-replication, actives largely listed as activators | 350,000 compounds, 2.9% hits; note: % of control where 0% means no effect; nearly all actives have a fitted effect of over 50% in size
KB-3-1 tox – kills parental KB-3-1 adenocarcinoma cells; KB-3-1 viability, CellTiter-Glo ATP luminescence, 72 h; Potency, µM (highest dose often 46.1 µM), usual class: cytotoxic; 400,000 compounds, 1.4% hits; note: % is set by controls: 0 for no effect and ±100 for the full control effect; nearly all actives have a fitted effect of over 60% in size
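Cytotoxicity measured as CellTiter-Glo luminescence after 72 h at 37 C. Compound titrations were pinned onto drug-naive KB-3-1 parental adenocarcinoma cells grown in DMEM with 10% FBS, and normalized data fitted to concentration-response curves.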
HT1080-NT tox – kills 2HG-producing HT-1080-NT fibrosarcoma cells; Potency, µM (top dose mostly 46.1 µM), for the others: at the top dose activity, negative = less viability, most hits filed as cytotoxic; HT-1080-NT fibrosarcoma viability, CellTiter-Glo ATP luminescence, 48 h; 360,000 compounds, 1.6% hits;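 note: NT is the 2HG producing partner of a matched IDH1 knockdown line; 0% = DMSO-treated cells and -100% = media-only wells without cells; nearly all actives have a fitted effect of over 55% in size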
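Fibrosarcoma NT cells, 750 per well in 5% FBS RPMI, were exposed to compound for 48 hours. Viability: CellTiter-Glo luminescence.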
An asterisk follows results filed as active; [ ] = dose if it differs, or a comment. Calls come from the whole dose curve; as a rule, active = well fitted curve in the direction sought with a large enough effect; inconclusive = small, poorly fitted or top-dose-only effect, or another doubt; inactive = no such curve, though single readings can be large; an effect the other way counts as inactive or inconclusive. Potency is the fitted concentration of half-maximal effect.

Results for CC(O)(c1ccc(F)c(F)c1)c1nc(-c2ccc(F)c(Cl)c2)cs1 (centres undefined) ?
HT1080 IDH1KD tx: inconclusive; KB-V1 MDR tox: inactive; KB-3-1 tox: inactive; HT1080-NT tox: 33µM*

Results for CCc1ccccc1NC(=O)c1cnn2c(C(F)(F)F)cc(-c3ccc(OC)c(OC)c3)nc12 ?
KB-V1 MDR tox: inconclusive; KB-3-1 tox: inactive

What do the screens show for `CCCCOc1ccc2c(c1)/C(=C(\C(Cl)=C(Cl)Cl)[N+](=O)[O-])N2`?
HT1080 IDH1KD tx: -2%; SW480 rerep: 26%; KB-V1 MDR tox: 21µM*; MCF10A rerep: inconclusive; KB-3-1 tox: inconclusive; HT1080-NT tox: 9%

Results for Cc1ccccc1NC(=S)N(CCN(C)C)C(C)c1ccccn1 (centres undefined) ?
HT1080 IDH1KD tx: 9%; SW480 rerep: 4%; KB-V1 MDR tox: 16µM*; MCF10A rerep: 15%; KB-3-1 tox: inactive; HT1080-NT tox: 15%

Results for CCOc1ccc(-n2c(SCC(=O)Nc3cc(C)ccc3C)nc3c([nH]c4ccccc43)c2=O)cc1 ?
KB-V1 MDR tox: inactive; KB-3-1 tox: inactive

What do the screens show for `COc1cc(/C=C2\CCC(C)C3=C(c4cc(OC)c(OC)c(OC)c4)C(C#N)=C(N)OC32)cc(OC)c1OC` (centres undefined)?
HT1080 IDH1KD tx: inconclusive; SW480 rerep: inconclusive; KB-V1 MDR tox: inactive; MCF10A rerep: 8.2µM*; KB-3-1 tox: inconclusive; HT1080-NT tox: -19%

What do the screens show for `CC1CN(C(=O)c2cc(S(=O)(=O)N3CCCC3)ccc2Cl)CC(C)O1` (centres undefined)?
HT1080 IDH1KD tx: 17%; SW480 rerep: -4%; KB-V1 MDR tox: inactive; MCF10A rerep: 5%; KB-3-1 tox: inactive; HT1080-NT tox: 23%

How did CCc1nc2nc(C)cc(Nc3ccc(Br)cc3F)n2n1 do in these assays?
KB-V1 MDR tox: inactive; KB-3-1 tox: inactive

What do the screens show for `O=C(Cc1ccc(Cl)cc1)Nc1ccccc1Sc1ccccc1`?
HT1080 IDH1KD tx: -6%; SW480 rerep: 6%; KB-V1 MDR tox: 23µM*; MCF10A rerep: inconclusive; KB-3-1 tox: inconclusive; HT1080-NT tox: -13%

What do the screens show for `COc1ccc(Cl)cc1NC(=O)C(=O)NCc1ccc(Cl)cc1`?
KB-V1 MDR tox: inconclusive; KB-3-1 tox: inactive

Results for CCOC(=O)C(=Cc1ccc(OCc2ccc([N+](=O)[O-])cc2)c(OC)c1)C(=O)OCC ?
HT1080 IDH1KD tx: inconclusive; SW480 rerep: 4.6µM*; KB-V1 MDR tox: 21µM*; MCF10A rerep: 5.8µM*; KB-3-1 tox: inconclusive; HT1080-NT tox: 21µM*

What do the screens show for `Cc1csc2nc(COc3ccc(NC(=O)COc4ccccc4F)cc3)cc(=O)n12`?
KB-V1 MDR tox: inactive; KB-3-1 tox: inactive

How did COc1ccc([C@H]2CC(=O)C=C(c3ccccc3-c3ccccc3)C2)cc1 do in these assays?
HT1080 IDH1KD tx: inconclusive; SW480 rerep: inconclusive; KB-V1 MDR tox: inconclusive; MCF10A rerep: 16µM*; KB-3-1 tox: inconclusive; HT1080-NT tox: inconclusive

Results for CCOCCCn1c(=N)c(C(=O)NCc2ccc3c(c2)OCO3)cc2c(=O)n3cccc(C)c3nc21 ?
HT1080 IDH1KD tx: inconclusive; SW480 rerep: inconclusive; KB-V1 MDR tox: inactive; MCF10A rerep: inconclusive; KB-3-1 tox: 6.5µM*; HT1080-NT tox: 3%[9.24 µM]

What do the screens show for `COc1ccc(-c2nnc(SCC(=O)c3ccc(C)o3)o2)cc1`?
HT1080 IDH1KD tx: -2%; SW480 rerep: -8%; KB-V1 MDR tox: 23µM*; MCF10A rerep: -2%; KB-3-1 tox: inconclusive; HT1080-NT tox: 2%

What do the screens show for `COc1ccc(NC(=O)Cn2c(=O)oc3cc(S(=O)(=O)NC4CCCC4)ccc32)cc1OC`?
KB-V1 MDR tox: inactive; KB-3-1 tox: inactive

What do the screens show for `COCCC(=O)N1CCc2ccc(NC(=O)c3ccc(C(F)(F)F)cc3)cc2C1`?
HT1080 IDH1KD tx: -14%; SW480 rerep: inconclusive; KB-V1 MDR tox: inactive; MCF10A rerep: 17%; KB-3-1 tox: inactive; HT1080-NT tox: inconclusive

Results for CCC(CC)C(=O)N(C)c1c(C)nc2c(OCc3ccccc3C(=O)OC)cccn12 ?
HT1080 IDH1KD tx: -8%; KB-V1 MDR tox: inactive; KB-3-1 tox: inactive; HT1080-NT tox: -14%

What do the screens show for `CCC(C)NC(=O)CCSc1nc(-c2ccc(OC)cc2)cc(C(F)(F)F)n1` (centres undefined)?
KB-V1 MDR tox: inconclusive; KB-3-1 tox: inactive

Results for CC1CCN(S(=O)(=O)c2ccc3c(ccc(=O)n3CC(=O)NCc3ccccc3Cl)c2)CC1 ?
KB-V1 MDR tox: inactive; KB-3-1 tox: inactive

What do the screens show for `COCCCNC(=S)NC(=O)c1ccc(C)cc1`?
HT1080 IDH1KD tx: 14%; SW480 rerep: -8%; KB-V1 MDR tox: 18µM*; MCF10A rerep: 5%; KB-3-1 tox: inactive; HT1080-NT tox: 0%

What do the screens show for `O=C/C(=C\Nc1ccc(Cl)cn1)c1nc2cc(Cl)ccc2o1`?
HT1080 IDH1KD tx: 3%; SW480 rerep: 2%; KB-V1 MDR tox: inactive; MCF10A rerep: 16µM*; KB-3-1 tox: inconclusive; HT1080-NT tox: 2%

How did COc1cc(C(O)c2nc(-c3ccc4ccccc4c3)cs2)ccc1F (centres undefined) do in these assays?
HT1080 IDH1KD tx: inconclusive; KB-V1 MDR tox: inconclusive; KB-3-1 tox: inactive; HT1080-NT tox: 23µM*

What do the screens show for `Cc1cc(=O)n2[nH]c(N)c(N=Nc3ccccc3F)c2n1`?
HT1080 IDH1KD tx: inconclusive; SW480 rerep: -4%; KB-V1 MDR tox: inconclusive; MCF10A rerep: inconclusive; KB-3-1 tox: 21µM*; HT1080-NT tox: inconclusive

What do the screens show for `CC(C)(C)c1ccc(C(=O)NNC(=S)NC(=O)c2cccnc2)cc1`?
HT1080 IDH1KD tx: inconclusive; SW480 rerep: 15µM*; KB-V1 MDR tox: inconclusive; MCF10A rerep: 9%; KB-3-1 tox: inconclusive; HT1080-NT tox: inconclusive

How did CC(C)(C)OC(=O)N1CCC(c2c(C(=O)Nc3ccc4c(c3)OCO4)cnn2-c2ccc(F)cc2F)CC1 do in these assays?
KB-V1 MDR tox: inactive; KB-3-1 tox: inactive

How did CC1(C)O[C@H]2C[C@@H]3[C@H]4CCC5=CC(=O)CC[C@@]5(C)[C@]4(F)[C@@H](O)C[C@@]3(C)[C@@]2(C(=O)CCl)O1 do in these assays?
SW480 rerep: 1%[20.6 µM]; MCF10A rerep: 6%[20.6 µM]

How did Oc1ccc(/C=N/Nc2nc(-c3ccc(Cl)cc3)cc(C(F)(F)F)n2)cc1 do in these assays?
HT1080 IDH1KD tx: 16µM*; SW480 rerep: inconclusive; KB-V1 MDR tox: inconclusive; MCF10A rerep: inconclusive; KB-3-1 tox: inconclusive; HT1080-NT tox: inconclusive
